Compounds without any hit were thinned out: in the full panel of roughly 79,000, 15% have a hit. Calls of active or inactive are those of the source. Cut-off read from the data, not from the text of the source: active = growth inhibition above about 70%; inactive = the rest.
Test: NCI Yeast Anticancer Drug Screen. Data for the mec2-1 strain (AID 157)
Conditions: S. cerevisiae mec2-1 strain, at 50.0 µM, active compounds read high
Summary of the method: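 Cells of the genetically defined mec2-1 yeast strain are incubated with test compound. Inhibition of growth is calculated against vehicle-treated controls.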

| SMILES | growth inhibition |
| --- | --- |
| CCOP(=O)(OCC)/C(C#N)=C/c1ccc(Oc2ccccc2)cc1 | 93.6% (active) |
| CC(=O)Nc1ccc(S(=O)(=O)/N=C2\C=CC(=O)c3ccccc32)cc1 | 54.6% (inactive) |
| CCCC#CCCOC(=O)c1cc([N+](=O)[O-])cc([N+](=O)[O-])c1 | 98.5% (active) |
| COc1cccc2c1OC(c1ccc(Cl)cc1)C([N+](=O)[O-])=C2 (stereo not given) | 89% (active) |
| c1ccc(-n2c3ccccc3c3ccccc32)cc1 | 82.2% (active) |
| CCOC(=O)C(NC(C)=O)[CH](c1ccccc1)[Sn]([c]1ccccc1)([c]1ccccc1)[c]1ccccc1 (stereo not given) | 97.5% (active) |
| C/C(CCn1[nH]c(=O)ccc1=O)=N\Nc1ccc([N+](=O)[O-])cc1[N+](=O)[O-] | -0.6% (inactive) |
| N#CC(O)C(Br)(Br)Br (stereo not given) | 74.3% (active) |
| COc1ccc(N)c([N+](=O)[O-])c1 | 58% (inactive) |
| CC(C)O[C@H]1N(C2CC(N=[N+]=[N-])C(CO)O2)C(=O)NC(=O)[C@]1(C)Br (stereo not given in full) | 91.2% (active) |
| COc1ccc(C(=O)C2C(=O)C(=O)OC2C2OC(=O)C(=O)C2C(=O)c2ccc(OC)cc2)cc1 (stereo not given) | -7.3% (inactive) |
| O=[N+]([O-])c1c(Cl)c(Cl)c(O)c(Cl)c1Cl | 78.7% (active) |
| Cc1ccc(C)c(NC(=O)CCC(=O)CC(=O)c2ccncc2)c1 | 7.45% (inactive) |
| CC(C)CCCC(C)C1CCC2C3CC=C4CC(OC(=O)Nc5ccc(S(=O)(=O)c6ccc(F)cc6)cc5)CCC4(C)C3CCC12C (stereo not given) | 98% (active) |
| COc1ccc(/C=C(/NC(=O)c2ccccc2)C(=O)Nc2ccccc2)cc1OC | 16.1% (inactive) |
